Results: PubChem BioAssay AID901 (National Center for Advancing Translational Sciences (NCATS), 2007)
Fewer than 10 of roughly 120,000 compounds were called active. Not shown: some 4% with an inconclusive outcome. Calls come from the whole dose curve; as a rule, active = well fitted curve in the direction sought with a large enough effect in the signal ratio (not every such curve was filed as active); inconclusive = small, poorly fitted or top-dose-only effect, or a change in a side signal; inactive = no such curve, though single readings can be large or run the other way; the % refers to the signal ratio. A selection follows.

Target: Inositol monophosphatase 1 (Rattus norvegicus) (UniProt P97697)
Assay: qHTS Assay for Identifying the Cell-Membrane Permeable IMPase Inhibitors;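 note: plate controls were DMSO basal wells for no effect and reference inhibitor wells for full effect; higher means more IMPase inhibition seen as more IP1 and lower FRET ratio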
Settings: CHO-M1 cells, HTRF TR-FRET ratio; series mostly up to 46.1 µM; inhibition (IP1 accumulation): at the top concentration
Description: NCGC IMPase Assay Overview
Lithium has been widely used for the treatment of bipolar disorder. But lithium has a narrow therapeutic index and it can cause side effects such as thirst, weight gain, tremor, polyuria and memory problems. Although the mechanism for lithium action in treatment of bipolar disorder is still not fully understood, inhibition of inositol monophosphatase (IMPase) and the subsequent depletion of the inositol pool in living cells have been implicated as the primary therapeutic benefit of lithium therapy. Therefore, a selective IMPase inhibitor with reduced side effects might be a good drug candidate to replace lithium for the treatment of bipolar disorder. Several IMPase inhibitors have been discovered previously. However, they are not suitable for therapeutic use because of their poor cell membrane penetrability or oral bioavailability; the development of new cell-permeable IMPase inhibitors is needed.
IMPase catalyzes the hydrolysis of inositol-1-phosphate (IP1) to release free inositol. Binding of an agonist to a Gq coupled GPCR results in the activation of PLC, which hydrolyzes the PIP2 to form inositol-1,4,5-trisphosphate (IP3) and diacyl glycerol (DAG). While DAG activates protein kinase C (PKC), IP3 triggers the elevation of intracellular free Ca2+. The IP3 is very rapidly inactivated by hydrolysis to IP2, IP1 and then inositol by a series of enzymes including IMPase. Free inositols are used for synthesis of PI and thus start another inositol cycle.
To identify new cell-permeable IMPase inhibitors, we developed a cell-based IMPase assay in which the cytosolic IP1 is measured by a time-resolved fluorescence resonance energy transfer (TR-FRET) assay. In this assay, an IP1 specific antibody is used to detect the labeled IP1 tracer. When the cell lysate contains the elevated IP1 due to the inhibition of IMPase, the TR-FRET between the labeled antibody and IP1 tracer is disrupted resulting in a reduction in the total signal. Since the TR-FRET is used, this cell-based assay is a homogenous assay without cell wash and medium change that is suitable for assay miniaturization and HTS.
NCGC IMPase Assay Protocol Summary
A Chinese hamster ovary (CHO) cell line stably expressing the M1 receptor (CHO-M1) was obtained from ATCC and maintained in F-12 Kaighn's media (Invitrogen, Carlsbad, CA, 21127) supplemented with 10 % FBS, 100 units/ml penicillin, 100 ug/ml streptomycin and 250 ug/ml geneticin at 37C, 5% CO2 in a humidified atmosphere. Before the assay, aliquots of cells were frozen and stored at -135C. The assay was performed in 1536-well format. Data are reported for both the ratio of the two emission wavelengths, and also for the component 'donor' channel, Em2=620. […] AC50 values were determined from concentration-response data modeled with the standard Hill equation.
IMPase 1536-well assay protocol:
(1) Plate 4 ul/well (2000 cells) of cell suspension from frozen CHO-M1 Cells in white, tissue culture treated 1536-well plates that are cultured at 37C, 5 % CO2 for 16 to 30 hours.
(2) Add 23 nl/well of compound in DMSO solution. The final titration for each compound was between 0.6 nM and 46 uM.
(3) Add 1 ul of carbachol (50 uM in stimulation buffer containing10mM HEPES, 1mM CaCl2, 0.5 mM MgCl2, 4.2 mM KCl, 146 mM NaCl, 5.5 mM glucose, 50mM LiCl, pH 7.4.
(4) Incubation at 37C, 5 % CO2 for 30 min.
(5) Add 1 ul/well of d2-conjugated IP1 (d2-IP1) and 1 ul/well of Eu+ cryptate conjugated anti-IP1 antibody (Eu+-Ab) prepared in the cell lysis buffer, both from the IP-One kit (Cisbio, MA).
(6) Incubate at room temperature for 10 minutes.
(7) Detect the assay plate (Ex = 320, Em1 =665 and Em2 620) in a ViewLux plate reader.
inositol monophosphatase, IMPase, IMPase inhibitor, lithium, bipolar disorder, IP-One, HTRF, qHTS, NIH roadmap, NCGC
Note: In the gene ID and protein GI references for this assay, rat IMPase is referenced instead of hampster as hamster accession numbers were not available.

Inositol monophosphatase 1 (Rattus norvegicus), sequence (P97697 whole entry, looked up): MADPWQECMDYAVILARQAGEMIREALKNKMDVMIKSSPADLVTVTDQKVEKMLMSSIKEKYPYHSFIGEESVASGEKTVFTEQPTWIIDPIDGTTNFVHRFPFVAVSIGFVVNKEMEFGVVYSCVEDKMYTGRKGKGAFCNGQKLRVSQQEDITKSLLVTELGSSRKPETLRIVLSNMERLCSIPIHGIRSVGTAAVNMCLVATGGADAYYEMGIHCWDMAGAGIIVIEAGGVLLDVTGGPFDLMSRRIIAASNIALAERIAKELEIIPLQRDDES

Inhibition (IP1 accumulation), inactive:
O=C(Nc1ccc(O)c(-c2nc3ccccc3o2)c1)c1ccc(-c2cccc(Cl)c2)o1 -11.9%
CC1CCCCN1CC(=O)N1CCCc2c1c(=O)oc1ccc(OCc3ccccc3)cc21 (configuration not stated) 18.3%
COc1ccc(C2(Nc3cccc(F)c3)C(=O)c3ccccc3C2=O)cc1 -0.304%
Cc1ccc(C(=O)CSc2nc(-c3ccccc3)nc3c2CCCC3)c(C)c1 1.96%
CCOc1ccc(S(=O)(=O)N/N=C(\C)c2ccc(Cl)c(Cl)c2Cl)cc1 -9.4%
Cc1ccc(C(=O)CC2(O)C(=O)N(CCc3ccccc3)c3ccc(Br)cc32)cc1 (configuration not stated) 3.88%
COc1ccc2oc(-c3cccc(NC(=O)CSc4ccc(Cl)cc4)c3)nc2c1 0.798%
CCCC(=O)Nc1ccc2oc(-c3ccc(O)c(Br)c3)nc2c1 -4.01%
COc1cccc(C(=O)Nc2ccc3oc(-c4ccc5ccccc5c4)nc3c2)c1 -2.1%
Cc1cccc(C(CC(=O)NCC2(c3ccccc3)CCCC2)c2ccccc2)c1O (configuration not stated) 15.9%
Cc1ccc(OCC(=O)Nc2ccccc2Sc2ccc(Cl)cc2)c([N+](=O)[O-])n1 5.91%
CN(C(=O)CSc1nnc(-c2n[nH]c3ccccc23)o1)c1ccccc1 6.63%
CC(=O)NC(Cc1ccccc1)C(=O)NC1CCN(c2ncccc2[N+](=O)[O-])CC1 (configuration not stated) 2.31%
COc1ccc(/C=C/C(=O)OCC(=O)NCc2cccs2)cc1OC -2.82%
COc1ccc(S(=O)(=O)Nc2cc3c(C(=O)OC(C)C)c(C)oc3c3ccccc23)cc1 -5.87%
CCOC(=O)c1c(C)oc2ccc(N(C(=O)c3ccncc3)S(=O)(=O)c3ccc(CC)cc3)cc12 -6.13%
CCCCOC(=O)/C(C#N)=C/c1ccc(-c2cccc(C(F)(F)F)c2)o1 -13.1%
CCc1ccccc1NC(=O)CSc1nc(C)c(C(=O)Nc2ccccc2)c(-c2ccc(Cl)cc2)c1C#N -1.93%
Oc1ccccc1-c1nc(/C=C/c2ccc(F)cc2)no1 3.17%
COc1ccc(NC(=O)CSC2=Nc3ccccc3C3=NC(CC(=O)NCc4ccccc4OC)C(=O)N23)cc1Cl (configuration not stated) 10.5%
COc1ccc(C(C(=O)NC2CCCCC2)N(C(=O)CCl)c2ccccc2Cl)cc1 (configuration not stated) 5.3%
COc1ccc(S(=O)(=O)NCCc2cc3ccc(C)c(C)c3[nH]c2=O)cc1 8.73%
COc1ccc2c(CN3CCN(S(=O)(=O)c4cccs4)CC3)cc(=O)oc2c1 9.63%
CC(=O)Nc1ccc(NC(=O)CSc2nnc3c4cc(Br)ccc4n(C)c3n2)cc1 2.51%
CCc1ccccc1NS(=O)(=O)c1ccc2nc(-c3ccccc3)[nH]c2c1 2.4%
COC(=O)c1ccc(-c2nc3cc(NC(C)=O)ccc3o2)cc1 1.77%
CCCOc1ccc(NC(=O)C2OC3OC(C)(C)OC3C3OC(C)(C)OC23)cc1 (configuration not stated) -8.83%
O=C(Nc1nnc(SCc2ccccc2Cl)s1)c1cccc([N+](=O)[O-])c1 -12%
CC1=C(C(=O)OCc2ccc(C)cc2)C(c2c(Cl)cccc2Cl)CC(=O)N1 (configuration not stated) 4.36%
CC(C)Cn1c(-c2ccc(S(=O)(=O)N3CCOCC3)cc2)csc1=Nc1cc(Cl)ccc1Cl -9.89%
CN(Cc1cccs1)C(=O)Cc1c[nH]c2ccccc12 -0.545%
CCC(C)c1ccc2oc(-c3ccc(NC(=O)c4cc5ccccc5o4)cc3)nc2c1 (configuration not stated) -5.88%
Cc1cc2nc(-c3ccc(NC(=O)c4cc5ccccc5o4)cc3)oc2cc1C -5.2%
COc1cc(C2c3c(oc4ccccc4c3=O)C(=O)N2c2nc(C)c(C)s2)ccc1O (configuration not stated) 4.82%
COc1ccc(C)cc1N(CC(=O)N1CCC(C)CC1)S(=O)(=O)c1ccc(C)cc1 0.568%
Cc1ccc(-c2cc(C(F)(F)F)c(C#N)c(SCC(=O)Nc3ccccc3)n2)cc1 -10.8%
CN(C)c1ccc(/C=N/N(Cc2ccccc2)c2ccccc2)cc1 8.78%
CC(=O)NC1C(Oc2ccc(C)cc2)OC2COC(c3ccco3)OC2C1O (configuration not stated) -1.45%
COCCNC(=O)CSc1nc(-c2ccccc2)[nH]c1-c1ccc(C)cc1 8.62%
CCOc1ccc(/C=N/NC(N)=S)cc1 -1.53%
O=C(CSc1nc(-c2cccc(F)c2)[nH]c1-c1ccccc1)Nc1ccc2c(c1)OCO2 9.1%
CCc1cccc(C)c1Nc1c(-c2ccc(N(C)C)cc2)nc2ncccn12 -1.76%
Cc1nnc(SCC(=O)N2CCOCC2)[nH]c1=O -4.89%
Cc1cc([N+](=O)[O-])ccc1NC(=O)C1CCCO1 (configuration not stated) 23.4%
CCCn1c(NCc2ccc(N(CC)CC)cc2)nc2ccccc21 11.4%
COc1ccc(Cl)cc1NC(=O)NCC1CCN(Cc2ccccc2F)CC1 8.24%
Cc1cc2ccccc2n1CCNC(=O)c1ccc(F)cc1 -18.2%
CN(C)CCCO/N=C(\c1ccccc1)c1ccncc1 5.99%
CCCCNC(=O)CSc1nc2ccc(NC(=O)CSc3nnc(N)s3)cc2s1 4.12%
CCOC(=O)c1cc(NC(=O)c2ccc(F)cc2)c(=O)n2c1oc1ccccc12 -0.525%
Cn1c(=O)[nH]c(=O)c2c1nc(NCCc1ccccc1)n2Cc1ccc(F)cc1 6.25%
COc1ccc(NC(=O)c2ccco2)cc1NC(=O)COc1ccc(C)c(C)c1 4.71%
CCN(c1ccc(NC(=O)COC(=O)CCc2nc3ccccc3n2-c2ccccc2)cc1)C(C)C 5.12%
COC(=O)c1c(NC(=O)CN2C(=O)NC(CCc3ccccc3)C2=O)sc2c1CCCCC2 (configuration not stated) -1.12%
Cn1c(=O)c2c(nc(NCCc3ccccc3)n2Cc2ccccc2Br)n(C)c1=O -7.14%
COc1ccccc1CNC(=O)CN1CCC(n2cnc3cc(F)ccc32)CC1 1.64%
Cc1ccc(NC2=C(c3ccc(C(F)(F)F)cc3)C(=O)c3ccccc32)cc1F 1.88%
CCOC(=O)c1cnc2c(C)cc(C)cc2c1Nc1ccc(N2CCOCC2)cc1 4.63%
CC(=O)Nc1ccc(Nc2c([N+](=O)[O-])cc(S(C)(=O)=O)cc2[N+](=O)[O-])cc1 -9.65%
COc1cccc(NC(=O)C(Sc2nc3ccccc3c(=O)n2CC(C)C)c2ccccc2)c1 (configuration not stated) -4.66%
CC(C)c1ccc(S(=O)(=O)Nc2ccc(O)c(Sc3nc4ccccc4s3)c2)cc1 -5.6%
COc1ccc(CCNC(=O)CSc2nc(-c3ccc(OC)c(OC)c3)ccc2C#N)cc1 1.97%
COc1ccc(C(=O)COC(=O)CCCC(=O)Nc2cc(C(F)(F)F)ccc2Cl)cc1 10.4%
COc1cc(C(=O)N(Cc2ccc(C(C)C)cc2)C2CCS(=O)(=O)C2)cc(OC)c1OC (configuration not stated) -0.255%
CCCC(=O)Nc1cc2nn(-c3ccccc3)nc2cc1C -6.42%
Cc1ccc2oc3c(c(=O)c2c1)C(c1ccc(O)cc1)N(Cc1ccc2c(c1)OCO2)C3=O (configuration not stated) 2.16%
Cc1[nH]c2ccccc2c1/C=N/NC(=O)CNC(=O)c1ccc2c(c1)OCO2 6.43%
Cc1ccccc1NC(=O)CSC1=NCCN1 10.8%
COc1ccccc1OCCCn1c(-c2ccc(Cl)cc2)nc2ccccc2c1=O -4.11%
Cc1cc(C)c[n+](-c2nc3ccccc3nc2[N-]S(=O)(=O)c2cccs2)c1 -6.46%
CC1CCCN(Cc2c(O)ccc3c(=O)c(Oc4ccc(C(C)(C)C)cc4)c(C(F)(F)F)oc23)C1 (configuration not stated) 2.45%
CCn1c(=O)c(=O)n(CC)c2cc(N3CCCCC3)c(NC(=O)c3cccc(F)c3)cc21 0.926%
COc1cccc(CNC(=O)CCc2nc(-c3ccc(C)cc3)no2)c1 -5.29%
COc1cc(OC)c(C2C=C(C(=O)O)Nc3ncnn32)cc1OC (configuration not stated) 5.67%
CCCn1c(N)c(C(=O)CSc2nnc(-c3cccnc3)n2-c2ccc(C)cc2C)c(=O)[nH]c1=O -2%
CCCCCC(=O)NC(=S)NNC(=O)c1ccc([N+](=O)[O-])cc1 -4.24%
CCOC(=O)c1c(-c2ccc(OC)cc2)oc2ccc(OCc3ccc(C(=O)OC)cc3)cc12 -6.8%
CC(C)c1ccc(OCC(=O)N(Cc2ccc(N(C)C)cc2)C2CCS(=O)(=O)C2)cc1 (configuration not stated) 0.605%
CCN(C(=O)Cn1cc(S(=O)(=O)N2CCN(c3ccccc3F)CC2)c2ccccc2c1=O)c1ccc(C)c(C)c1 8.07%
Cc1nn(Cc2ccc(Cl)cc2)c(Cl)c1/C=N/NC(=O)CNc1ccccc1F -3.36%
CC(C)(C)c1ccc(C(=O)NCc2nnc(SCC(=O)N3CCCc4ccccc43)n2-c2ccccc2)cc1 2.68%
COc1ccccc1N1CCN(CC(=O)NC(=O)NCc2ccco2)CC1 -2.3%
CC(=O)N1CCN(CC(=O)Nc2ccc(SC(F)F)cc2)CC1 -0.734%
Cc1ccc(Cl)cc1NC(=O)/C(C#N)=C\c1cn(Cc2ccc(F)cc2)c2ccccc12 -9.06%
COc1ccc(NS(=O)(=O)c2ccc(NC(=S)NC(=O)/C=C/c3ccc(C)cc3)cc2)nn1 -8.66%
N#CCOc1ccc(C2=NO[C@@H]3[C@@H]4C[C@@H]([C@H]5C(=O)N(c6ccc7c(c6)OCO7)C(=O)[C@@H]45)[C@H]23)cc1 10.3%
Cc1ccc(S(=O)(=O)c2nc(-c3cccs3)oc2N2CCCCC2)cc1 5.35%
CCCCn1c(=O)c(CCC(=O)OCC(=O)Nc2ccc(C)c(Cl)c2)nc2ccccc21 8.38%
Cc1c(Cl)cccc1NC(=O)Cn1cc(C(=O)c2cccs2)c2ccccc21 3.52%
O=C(CCc1ccc(S(=O)(=O)N2CCOCC2)cc1)NN=C1CCCCCCC1 0.0166%
Cc1ccc(CN2C(=O)SC(Nc3ccccc3)C2=O)cc1 (configuration not stated) 4.55%
COc1ccc(CCNC(=O)/C(C#N)=C2\N=C(NC(=O)c3cccs3)c3ccccc32)cc1 -5.67%
CCc1c(C)sc(NC(=O)C2c3ccccc3Oc3ccccc32)c1C(=O)OC(C)C 8.78%
COc1ccc(/C(C)=N/Nc2cc(C(F)(F)F)ccc2Cl)c(OC)c1 9.11%
Cc1ccccc1-c1nc2cc(NC(=O)c3cccc(OCCC(C)C)c3)ccc2o1 -1.42%
CCCc1c(C)nc2c(Br)cccc2c1Cl -4.07%
CCCCCNC(=O)c1cccnc1SCC(=O)Nc1ccccc1OC -11.3%
